For 19 molecules, outcome and AC50 results are on record in PubChem BioAssay (EPA / NIEHS).

Records with an inconclusive call do not appear. Active and inactive are the calls of the source. How the source made its calls: active means hit-call score of the fitted dose curve at least 0.9, where 1 is the maximum; inconclusive means response in the unintended direction; inactive means score below 0.9.

The target of experiment [1] is Androgen Receptor/SRC-1 Co-activator, AR (gene 367) (UniProt P10275). Description: OT_AR_ARSRC1_0960: Odyssey Thera (OT) 16-hour HEK293T Protein-Complementation Assay for Androgen Receptor/SRC-1 Co-activator (AID 2283353).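 Further: actives raise the signal above DMSO so potency reflects increased AR and SRC-1 complex.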 The method, boiled down: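 Split-Venus PCA, AR/SRC-1 fusions, stable HEK293T; 16 h compound exposure; imaged at 488 and 635 nm; N/C ratio (488 nm channel), min 400 cells/image; positive-direction fit, DMSO baseline.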

The target is the same in experiment [2]. Nature of the experiment: OT_AR_ARSRC1_0480: Odyssey Thera (OT) 8-hour HEK293T Protein-Complementation Assay for Androgen Receptor/SRC-1 Co-activator (AID 2283354).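 Further: hits raise the complementation signal above DMSO so AC50 marks enhancers.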 An outline of the steps: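 HEK293T cells stably expressing AR and SRC-1 fused to split Venus YFP fragments via (Gly4Ser)2 linkers were read 8 h after compound dosing. Complementation was imaged at 488 and 635nm, and nuclear/cytoplasmic fluorescence ratio (488nm) was taken over ≥400 cells; gain-of-signal versus DMSO.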

Experiment [3] has as its target Estrogen receptor (Homo sapiens) (UniProt P03372). Description: OT_ER_ERaERa_0480: Odyssey Thera (OT) 8-hour HEK293T Protein-Complementation Assay for Estrogen Receptor-alpha/-alpha Homodimer (AID 2283351).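 Further: rise in fluorescence from reassembled reporter fragments on ERα LBD homodimer in nucleus or whole cell.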 The method, boiled down:
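HEK293T, stable ERα LBD (aa 310-547) PCA homodimer; 8 h compound exposure; fluorescence intensity, laser scanning cytometer; positive fitting direction, DMSO baseline.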

Experiment [4] deals with T1, Estrogen receptor (Homo sapiens) + Estrogen receptor beta (Homo sapiens) (UniProt P03372+Q92731). Nature of the experiment: OT_ER_ERaERb_1440: Odyssey Thera (OT) 24-hour HEK293T Protein-Complementation Assay for Estrogen Receptor-alpha/-beta Homodimer (AID 2283356).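 Further: heteromer of ER alpha and ER beta binding domains; hits raise reporter fluorescence and both agonists and antagonists give an increase.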 An outline of the steps:
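HEK293T stably expressing a PCA of ER alpha LBD (aa 310-547) and ER beta LBD (aa 263-489). After 24 h compound exposure, mean fluorescence intensity in nucleus (agonists) or nucleus and cytoplasm (antagonists) measured by laser scanning cytometry versus vehicle.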

Experiment [5] has as its target Estrogen receptor beta (Homo sapiens) (UniProt Q92731). Nature of the experiment: OT_ER_ERbERb_0480: Odyssey Thera (OT) 8-hour HEK293T Protein-Complementation Assay for Estrogen Receptor-beta/-beta Homodimer (AID 2283357).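 Further: active means signal gain over DMSO baseline.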 An outline of the steps:
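Readout: increase in mean fluorescence intensity (nucleus for agonists; nucleus plus cytoplasm for antagonists) relative to DMSO, from a reporter-fragment complementation of human ER-beta LBD homodimer in HEK293T cells dosed 8 hours.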

The target in experiment [6] is T1, Estrogen receptor (Homo sapiens) + Estrogen receptor beta (Homo sapiens). Description: OT_ER_ERaERb_0480: Odyssey Thera (OT) 8-hour HEK293T Protein-Complementation Assay for Estrogen Receptor-alpha/-beta Heterodimer (AID 2283352). The method, boiled down:
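HEK293T protein-fragment complementation assay of ER-alpha/ER-beta LBD heterodimerisation, read 8 h after dosing. Mean nuclear/cytoplasmic fluorescence intensity measured by laser scanning cytometry; gain of signal fitted relative to DMSO.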

The target of experiment [7] is human Thyroid Receptor Alpha (TRa), THRA (gene 7067) (UniProt P10827). Description: NVS_NR_hTRa_Antagonist: NovaScreen (NVS) Nuclear Receptor Binding Assay for human Thyroid Receptor Alpha Antagonism (TRa) (AID 2283362).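 Further: activity is loss of signal relative to DMSO baseline.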 The method, boiled down: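 Cell-free AlphaLISA chemiluminescent binding read 1 h after dosing, antagonist mode; signal loss versus DMSO baseline. Primary screen in duplicate at 25 uM, then concentration series for actives.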

Experiment [8] has as its target human Peroxisome Proliferator-activated Receptor alpha (PPARa), PPARA (gene 5465) (UniProt Q07869). Nature of the experiment: NVS_NR_hPPARa: NovaScreen (NVS) Nuclear Receptor Binding Assay for human Peroxisome Proliferator-activated Receptor alpha (PPARa) (AID 2283359).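 Further: activity means loss of TR-FRET signal versus DMSO baseline.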 The method, boiled down: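 Cell-free binding assay with extracted human protein, read by TR-FRET 1 h after chemical dosing. Loss of signal relative to DMSO baseline indicates binding. Primary screen used duplicate single concentration (25 uM); actives followed up in concentration series.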

Sequence of Androgen Receptor/SRC-1 Co-activator, AR (gene 367) (P10275 whole entry, looked up, the tested form may be a part): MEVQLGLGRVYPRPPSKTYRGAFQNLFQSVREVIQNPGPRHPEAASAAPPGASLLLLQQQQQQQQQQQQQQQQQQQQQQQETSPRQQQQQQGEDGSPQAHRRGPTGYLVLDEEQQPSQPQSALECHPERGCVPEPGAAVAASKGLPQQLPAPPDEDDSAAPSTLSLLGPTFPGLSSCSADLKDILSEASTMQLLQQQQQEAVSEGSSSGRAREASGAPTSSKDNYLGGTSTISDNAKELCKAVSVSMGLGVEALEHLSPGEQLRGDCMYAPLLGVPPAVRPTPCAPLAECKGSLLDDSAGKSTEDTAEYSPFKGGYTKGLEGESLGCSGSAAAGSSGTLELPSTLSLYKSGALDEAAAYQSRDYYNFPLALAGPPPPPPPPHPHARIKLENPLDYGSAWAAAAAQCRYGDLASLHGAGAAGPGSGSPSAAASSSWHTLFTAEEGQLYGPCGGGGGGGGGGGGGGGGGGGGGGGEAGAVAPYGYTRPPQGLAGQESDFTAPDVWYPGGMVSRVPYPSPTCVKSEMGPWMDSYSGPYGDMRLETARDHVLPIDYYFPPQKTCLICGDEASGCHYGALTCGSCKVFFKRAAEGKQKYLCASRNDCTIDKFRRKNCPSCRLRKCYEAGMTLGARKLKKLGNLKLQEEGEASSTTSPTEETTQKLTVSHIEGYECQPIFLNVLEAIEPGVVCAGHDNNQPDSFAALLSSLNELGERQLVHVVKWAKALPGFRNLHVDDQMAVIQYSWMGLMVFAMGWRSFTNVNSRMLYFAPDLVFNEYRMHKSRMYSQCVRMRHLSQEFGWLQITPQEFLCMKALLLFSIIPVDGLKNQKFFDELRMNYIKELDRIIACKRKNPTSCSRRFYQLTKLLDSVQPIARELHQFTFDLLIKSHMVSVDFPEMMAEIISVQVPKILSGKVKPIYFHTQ
T1 sequence (P03372 whole entry, looked up, the tested form may be a part): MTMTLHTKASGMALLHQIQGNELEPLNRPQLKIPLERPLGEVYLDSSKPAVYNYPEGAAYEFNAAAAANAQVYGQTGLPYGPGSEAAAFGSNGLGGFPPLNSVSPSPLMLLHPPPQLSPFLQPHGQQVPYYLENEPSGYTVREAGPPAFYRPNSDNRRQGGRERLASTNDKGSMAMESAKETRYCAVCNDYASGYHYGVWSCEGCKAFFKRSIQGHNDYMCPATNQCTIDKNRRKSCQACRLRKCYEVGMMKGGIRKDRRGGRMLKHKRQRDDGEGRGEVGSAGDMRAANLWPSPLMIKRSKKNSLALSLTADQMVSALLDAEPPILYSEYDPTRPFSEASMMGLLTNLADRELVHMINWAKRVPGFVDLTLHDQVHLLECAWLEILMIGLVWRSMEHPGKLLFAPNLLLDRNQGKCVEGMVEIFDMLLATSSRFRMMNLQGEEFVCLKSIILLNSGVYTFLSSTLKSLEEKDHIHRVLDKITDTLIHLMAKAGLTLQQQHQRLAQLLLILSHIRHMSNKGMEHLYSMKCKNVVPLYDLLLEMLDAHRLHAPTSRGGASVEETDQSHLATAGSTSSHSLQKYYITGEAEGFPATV
T1 sequence (Q92731 whole entry, looked up, the tested form may be a part): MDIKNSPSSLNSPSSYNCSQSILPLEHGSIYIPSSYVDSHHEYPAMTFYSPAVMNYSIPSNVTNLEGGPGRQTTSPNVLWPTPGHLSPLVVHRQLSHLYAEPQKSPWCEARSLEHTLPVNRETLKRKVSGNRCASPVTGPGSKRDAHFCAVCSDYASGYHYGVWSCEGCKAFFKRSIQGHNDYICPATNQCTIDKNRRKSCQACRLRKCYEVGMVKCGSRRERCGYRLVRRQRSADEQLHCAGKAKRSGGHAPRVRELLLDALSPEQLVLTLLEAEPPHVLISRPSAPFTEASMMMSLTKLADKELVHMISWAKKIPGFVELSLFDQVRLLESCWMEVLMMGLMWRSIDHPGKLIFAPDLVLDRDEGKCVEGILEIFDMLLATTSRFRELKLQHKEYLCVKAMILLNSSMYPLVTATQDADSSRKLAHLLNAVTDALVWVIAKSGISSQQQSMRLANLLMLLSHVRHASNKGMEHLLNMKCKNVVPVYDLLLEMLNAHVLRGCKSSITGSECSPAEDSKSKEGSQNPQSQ
Sequence of Estrogen receptor (Homo sapiens) (P03372 whole entry, looked up, the tested form may be a part): as the sequence (P03372 whole entry, looked up, the tested form may be a part) above
Sequence of Estrogen receptor beta (Homo sapiens) (Q92731 whole entry, looked up, the tested form may be a part): as the sequence (Q92731 whole entry, looked up, the tested form may be a part) above
Sequence of human Peroxisome Proliferator-activated Receptor alpha (PPARa), PPARA (gene 5465) (Q07869 whole entry, looked up): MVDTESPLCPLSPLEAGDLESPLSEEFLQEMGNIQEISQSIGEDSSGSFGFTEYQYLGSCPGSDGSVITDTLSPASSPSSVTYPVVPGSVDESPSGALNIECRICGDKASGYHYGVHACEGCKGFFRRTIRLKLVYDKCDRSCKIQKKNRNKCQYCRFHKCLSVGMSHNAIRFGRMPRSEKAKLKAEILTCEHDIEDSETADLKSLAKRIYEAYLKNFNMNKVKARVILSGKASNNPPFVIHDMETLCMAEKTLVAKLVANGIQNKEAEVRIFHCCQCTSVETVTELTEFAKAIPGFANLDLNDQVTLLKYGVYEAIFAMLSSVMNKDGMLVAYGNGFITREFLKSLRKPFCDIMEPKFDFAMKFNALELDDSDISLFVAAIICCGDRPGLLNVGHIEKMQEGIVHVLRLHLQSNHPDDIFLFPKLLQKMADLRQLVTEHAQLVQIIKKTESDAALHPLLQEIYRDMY
Sequence of human Thyroid Receptor Alpha (TRa), THRA (gene 7067) (P10827 whole entry, looked up): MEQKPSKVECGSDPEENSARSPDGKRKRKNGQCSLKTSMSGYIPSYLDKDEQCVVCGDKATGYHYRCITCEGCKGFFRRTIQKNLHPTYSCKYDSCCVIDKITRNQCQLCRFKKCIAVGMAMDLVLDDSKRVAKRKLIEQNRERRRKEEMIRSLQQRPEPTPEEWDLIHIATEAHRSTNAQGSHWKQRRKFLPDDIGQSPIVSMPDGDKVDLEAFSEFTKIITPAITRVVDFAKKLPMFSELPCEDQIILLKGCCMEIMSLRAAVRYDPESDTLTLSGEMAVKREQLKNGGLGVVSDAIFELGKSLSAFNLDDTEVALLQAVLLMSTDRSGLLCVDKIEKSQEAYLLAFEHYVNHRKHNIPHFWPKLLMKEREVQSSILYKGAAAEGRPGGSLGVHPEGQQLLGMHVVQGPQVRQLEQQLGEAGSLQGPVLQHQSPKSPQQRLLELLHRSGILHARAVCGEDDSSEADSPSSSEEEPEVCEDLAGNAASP

On to `CCCOCC(C)O` (centres undefined), for which the result in experiment [1] and in experiment [2] was inactive.

Take `BrC1CCC(Br)C(Br)CCC(Br)C(Br)CCC1Br` (centres undefined): the outcome in experiment [3], in experiment [2] and in experiment [5] was inactive. Further, the results for the AC50 in experiment [1] and in experiment [4] were 19.6 µM (active) and 60.4 µM (active), respectively.

Take `OCCN1CCNCC1`: the result in experiment [3], in experiment [6], in experiment [4] and in experiment [5] was inactive.

Take `CCCCOCCOCCOCCOCCO`: the outcome in experiment [6], in experiment [4] and in experiment [5] was inactive.

Take `CCCCCCCCCC=O`: the result in experiment [3], in experiment [6] and in experiment [4] was inactive.

As for `CC(=O)OCCOC(C)=O`, the outcome in experiment [3], in experiment [6], in experiment [4] and in experiment [5] was inactive.

Consider `CC(C)(C)C(=O)c1ccccc1`, for which, in experiment [3], the outcome was inactive.

Regarding `CN(C)CCCN`, the result in experiment [3] was inactive.

Turning to `CCC/C=C/C=O`, the result in experiment [3], in experiment [6], in experiment [1], in experiment [2], in experiment [4] and in experiment [5] was inactive.

On to `OCCOCCOCCOCCO`, for which the result in experiment [6], in experiment [4] and in experiment [5] was inactive.

`CC(=O)OCCC(C)CC(C)(C)C` (centres undefined): the molecule was classed as inactive in experiment [3].

On to `O=Nc1ccc(Nc2ccccc2)cc1`, for which the result in experiment [3] and in experiment [4] was inactive. The AC50 (commonly the concentration giving half of the maximal activity seen) in experiment [1] was 14.2 µM (active); in experiment [2], 11 µM (active); in experiment [7] it was 17.6 µM (active).

For the molecule `CCCCCCCCC`, the result in experiment [3], in experiment [6], in experiment [4] and in experiment [5] was inactive.

`NC(=O)Nc1ccc(Cl)cc1`: the molecule was classed as inactive in experiment [3], in experiment [6], in experiment [4] and in experiment [5].

For the molecule `O=c1cc(-c2ccccc2)oc2cc(O)cc(O)c12`, the outcome in experiment [1] and in experiment [2] was inactive. Besides, the AC50 in experiment [5] was 7.09 µM (active).

On to `CCCCCCCCCCCCCOS(=O)(=O)O`, for which the result in experiment [1], in experiment [2] and in experiment [5] was inactive. Further, in experiment [8], the AC50 is 2.1 µM (active).

As for `CCCCCCCCCCCCCC(=O)O`, the outcome in experiment [3], in experiment [6], in experiment [4] and in experiment [5] was inactive.

Turning to `O=C1c2ccccc2C(=O)N1SC1CCCCC1`, the outcome in experiment [3], in experiment [6] and in experiment [5] was inactive.

`CCCCC[Si](OCC)(OCC)OCC`: the outcome in experiment [1], in experiment [2], in experiment [5] and in experiment [8] was inactive.
